Values joined by “and” are separate entries in the source; they are usually repeats but may differ in a detail not shown here. Identical values can stand only once. Counter-ions that a name gives are not always drawn. ± gives the standard deviation of the averaged measurements.
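Note: TDF denotes transformed human dermal fibroblasts of mesenchymal origin.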

This assay has as its system HCC1569. Put plainly: cell number relative to DMSO (% of DMSO); higher = more cells (less growth inhibition / toxicity). The following applies: concentration: 10 µM; 24 h. In outline: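 Cells were seeded at 800 per well in 384-well plates with RPMI containing 10% FBS; both HCC1569 and TDF lines were used. Compounds were added at 10 µM for 24 h at 37 °C, in triplicate, before fixation in 3.7% formaldehyde and staining with a rabbit anti-H1.0 antibody, an AlexaFluor 647 secondary and DAPI. H1.0 nuclear intensity or cell number is reported as percent of the plate control using the median of replicates, and HCC1569 values were smoothed for positional effects.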
Take `NCC1OC(OC2C(CO)OC(OC3C(O)C(N)CC(N)C3OC3OC(CO)C(O)C(O)C3N)C2O)C(N)C(O)C1O.O=S(=O)(O)O` (stereo not given) [Paromomycin sulfate]: the cell number came out at 105.
The value for `C=CC(=O)c1ccc2ccccc2c1` was 99.7.
The value for `CC1OC(OC2C(Oc3cc(O)c4c(c3)OC(c3ccc(O)cc3)CC4=O)OC(CO)C(O)C2O)C(O)C(O)C1O` (stereo not given) [Naringin] was 103.
For `O.Oc1cc(O)c2c(c1)OC(c1ccc(O)c(O)c1)C(O)C2` (single isomer, unassigned; (+)) [(+)-Catechin Hydrate], the cell number amounted to 98.9.
For the compound `CCCCCCCCCC(=O)NC(CN1CCOCC1)C(O)c1ccccc1.Cl` (racemic), the cell number came out at 94.
The value for `O=c1[nH][nH]c2nnc(-c3c(-c4ccccc4)nn4ccccc34)cc12` [ERK Inhibitor II,                   Negative control] was 98.3; that for `O=C1NC(C(=O)O)CS1` (stereo not given) [Procysteine] was 101.
With `Cc1ccc2c(c1)C(N1CCN(C)CC1)=Nc1cccnc1N2`, the cell number amounted to 103.
Compound `COC(=O)C1=C(C)NC(C)=C(C(=O)OCCN2CCN(C(c3ccccc3)c3ccccc3)CC2)C1c1cccc([N+](=O)[O-])c1` (stereo not given) [Manidipine] displayed a cell number of 106.
On to `COc1c2occc2cc2ccc(=O)oc12` [Xanthotoxin], for which the cell number was 101.
For `Cc1cc(Cc2cc(C)cc(C(C)(C)C)c2O)c(O)c(C(C)(C)C)c1`, the cell number is 99.9 and 104.
As to `CCC12CCCN3CCc4c(n(c5ccccc45)C(O)(C(=O)OC)C1)C32` (stereo not given) [Vincamine], the cell number came to 101.
For `CCCCCN(C)CCC(O)(P(=O)(O)O)P(=O)(O)O` [Ibandronate], the cell number came to 103.
For `NC(=O)N1c2ccccc2C=Cc2ccccc21` [Carbamazepine], the cell number came to 101 ± 6.6.
For `CCOC(=O)c1ncn2c1CN(C)C(=O)c1cc(F)ccc1-2` [Flumazenil], the cell number is 104 ± 7.3.
The value for `CCCCCCCCCCCC=CCCCCCC(=O)O` [7(Z)-Nonadecenoic acid] was 97.8; that for `CC(=O)CCCCn1c(=O)c2c(ncn2C)n(C)c1=O` [Pentoxifylline] was 103 ± 4.1; that for `CCCCCCCCC=CCCCCCCCCOCC(COP(=O)([O-])OCC[N+](C)(C)C)OC(C)=O` (stereo not given) was 101.
Consider `CC(C)c1cc(C(C)C)c(-c2csc(N(CCN(C)C)Cc3cccnc3)n2)c(C(C)C)c1`, for which the cell number amounted to 50.7.
On to `COc1cc(Cc2cnc(N)nc2N)cc(OC)c1OC` [Trimethoprim], for which the cell number amounted to 99 ± 1.6.
`CC(=O)OC1(C(C)=O)CCC2C3C=C(C)C4=CC(=O)CCC4(C)C3CCC21C` (stereo not given) [Megestrol Acetate]: the cell number came out at 106.
The value for `NC1CCN(c2nc3c(cc2F)c(=O)c(C(=O)O)cn3-c2ccc(F)cc2F)C1` (stereo not given) [Tosufloxacin] was 106; that for `CN1CCN(C2Cc3ccccc3Sc3ccc(Cl)cc32)CC1.O=C(O)C=CC(=O)O` (stereo not given) was 82.
Compound `O=C(NCCO[N+](=O)[O-])c1cccnc1` [Nicorandil] had a cell number of 102.
`CCCCCCCCCCCCCCCC(=O)NC(CN1CCOCC1)C(O)c1ccccc1` (racemic) showed a cell number of 103.
Take `O=C(O)/C=C/c1ccc(O)c(O)c1` [Caffeic acid]: the cell number was found to be 98.5 ± 1.5.
Regarding `CC(C)(C)NCC(O)COc1nsnc1N1CCOCC1` (stereo not drawn) [S(-)-Timolol maleate], the cell number amounted to 97.5.
`Cc1ccc(C(=O)c2ccc(CC(=O)O)n2C)cc1` [Tolmetin] registered a cell number of 101.
With `CC1C(=O)OC2C(O)C34C5CC(C(C)(C)C)C36C(OC(=O)C6O)OC4(C(=O)O5)C12O` (stereo not given) [Ginkgolide B], the cell number amounted to 104.
As to `Nc1ccc2ncnc(NCCc3ccc(Oc4ccccc4)cc3)c2c1` [NF-kB Activation Inhibitor], the cell number was determined as 66.3.
`Nc1c2c(nc3ccccc13)CCCC2O.O=C(O)C=CC(=O)O` (stereo not given) [Hydroxytacrine maleate] yielded a cell number of 104.
In turn, `CC1=CC(=O)C(C(C)C)=CC1=O` [Thymoquinone] yielded a cell number of 104 ± 1.4.
The value for `CCCCCC=CC=CC(O)CCCCCCCC(=O)O` (racemic) was 103.
In turn, `COc1cc(C(=O)c2ccc3ncccc3c2)cc(OC)c1OC` [quinolin-6-yl(3,4,5-trimethoxyphenyl)methanone] registered a cell number of 59.6.
On to `CC(=O)O.NC(=NCCCC(N)C(=O)O)NO` [NG-Hydroxy-L-arginine acetate], for which the cell number was 97.8.
`O=C(O)c1ccc(SC2=NS(=O)(=O)c3ccccc32)cc1` [4-((1,1-dioxidobenzo[d]isothiazol-3-yl)thio)benzoic acid] gave a cell number of 100.
Compound `COc1cc(=O)n(C)c2c(OCC(O)C(C)(C)O)cccc12` (stereo not given) [Foliosidine] showed a cell number of 103.
The value for `[N-]=[N+]=Nc1ccc(C(=O)CSCC(NC(=O)CCC(N)C(=O)O)C(=O)NCC(=O)O)cc1` (stereo not drawn) [S-(p-Azidophenacyl)glutathione] was 103; that for `CCCCCCCCCCCCCCCC(O)C(CO)NC(=O)CCCCCCC` (stereo not given) [C8 Dihydroceramide] was 100; that for `CCCCCC#CCC#CCC#CCC#CCCCC(=O)O` [5,8,11,14-Eicosatetraynoic acid] was 105.

Source of the values: the supplement of paper PMC7156485.
